# In the library only some 2.3% were active in any assay of this set; here they are far more common.
# 15-hLO inh – inhibitors of human 15-lipoxygenase (ALOX15) | P16050 | purified 15hLO-1, xylenol orange hydroperoxide absorbance | Potency, µM (titrated, usually from 57.1 µM), without a hit: top-dose activity change, negative = inhibition, actives largely listed as inhibitors | 1.4% of 74,000 active; note: potency is the fitted concentration of half-maximal effect; % is set by controls: 0 for no effect and ±100 for the full control effect; nearly all actives have a fitted effect of over 55% in size
#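 Quantitative HTS in 25 mM Hepes pH 7.5 containing 0.01% Triton X-100: human 15hLO-1 at 40 nM, arachidonic acid at 50 uM, 6 min turnover. Product quantified via ferrous oxidation/xylenol orange, 573:405 nm absorbance ratio.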
# HBB splice mod – modulators of hemoglobin beta chain splicing. HBB splicing reporter cell assay, activation; EGFP reporter with mutant IVS2-654 intron; response scale: normalised to 500 nM splice-correcting PNA. Potency, µM (highest dose often 46.1 µM), for the others: at the highest dose activation, actives largely listed as activators. 0.06% of 65,000 active; note: potency is the fitted concentration of half-maximal effect; 0% is about no effect
#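 HeLa cells stably expressing EGFP interrupted by mutant beta-globin intron 2 (IVS2-654), 500/well in 2% FCS. Treated with compound for 2 days at 37C. Splicing correction scored as total well GFP intensity (488 nm excitation, 500-520 nm emission); 500 nM antisense PNA served as control.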
# ALOX15B inhib – blocks human 15-lipoxygenase 2 activity. O15296. purified 15hLO-2, xylenol orange hydroperoxide absorbance. Potency, µM (highest dose often 57.1 µM), inactives show top-dose activity change, negative = inhibition, most hits filed as inhibitors. 0.56% of 110,000 active; note: potency is the fitted concentration of half-maximal effect; % is set by controls: 0 for no effect and ±100 for the full control effect; nearly all actives have a fitted effect of over 60% in size
#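 Enzyme 50 nM, AA 45 uM, 25 mM Hepes pH 7.5 + 0.01% Triton X-100; cpd preinc 15 min RT, rxn 90 min RT; stop/detect with 200 uM XO + 300 uM Fe(II) in 50 mM H2SO4, 30 min; A573/A405.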
# GFP derepression – derepresses silenced GFP locus in mouse C127i cells. Potency, µM (top dose mostly 46.1 µM), without a hit: at the top dose GFP derepression (activation). AID 597. mouse C127i GFP locus derepression, cytometry, 30 h. 0.09% of 68,000 active; note: % of control where 0% means no effect
#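 Murine C127i mammary cells carrying a silenced, stably integrated CMV-driven GFP reporter were treated with compound for 30 hours at 37 C. After PBS washes, GFP-positive cells were counted by laser-scanning microplate cytometry.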
# Tau fil binding – binders of human tau filaments | Potency, µM (titrated, usually from 57.1 µM), for inactives: at the highest dose activity change, negative = inhibition | recombinant tau filaments, thioflavin S fluorescence, 15 h; filaments grown with octadecylsulfate alongside compound | 2% of 71,000 active | AID 596;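 note: potency is the fitted concentration of half-maximal effect; % is set by controls: 0 for no effect and ±100 for the full control effect; actives lower thioflavin S fluorescence by blocking filaments or displacing dye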
#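 Read-out: ThS fluorescence, 450 nm excitation/510 nm emission; lower signal marks blocked filament formation or displaced dye. Tau at 1 uM with 30 uM ODS, 10 uM ThS, 5 mM DTT, 100 mM NaCl, 10 mM HEPES pH 7.4; 15 h, 37 C.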
# UbGFP stabilizer – inhibits proteasome, raising ubiquitin-GFP reporter fluorescence | 67,000 tested, under 10 active | Ubiquitin-GFP reporter cells, proteasome inhibition, GFP fluorescence; response scale: untreated = 0%, 10 µM MG-132 = 100% | Potency, µM (doses to about 45.9 µM), inactives show at the highest dose activation (GFP accumulation), hits mostly activators | AID 526; active = well fitted activation curve with a large enough effect, not every such curve was filed as active; inconclusive = small, poorly fitted or top-dose-only effect, or another doubt; inactive = no such curve, though single readings can be large or run the other way; note: potency is the fitted concentration of half-maximal effect
#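 GFP accumulation read-out: laser plate cytometry counting ubiquitin(G76V)-GFP-expressing U2OS cells after 4 hr compound exposure at 37 °C. Titrations spanned 46 uM to 2.9 nM; 0% = basal, 100% = 10 uM MG-132; concentration-response curves fitted.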
# Numbers without * were called inactive; i = inactive; ? = inconclusive; . = no result given; [ ] = another dose, or the depositor's remark. Unless noted, calls come from the whole dose curve; as a rule, active = well fitted curve in the direction sought with a large enough effect; inconclusive = small, poorly fitted or top-dose-only effect, or another doubt; inactive = no such curve, though single readings can be large; an effect the other way counts as inactive or inconclusive.
SMILES,15-hLO inh,HBB splice mod,ALOX15B inhib,GFP derepression,Tau fil binding,UbGFP stabilizer
Cc1nn(-c2ccc(F)cc2F)c2c1-c1nc(N3CCCC3)ncc1CC2,25.1µM*,-1.0%,3.8%,2.4%,134.5%,1.4%
COc1ccc(OC)c(NC2c3ccccc3C(=O)N2Cc2ccc3c(c2)OCO3)c1 (centres undefined),-12.7%,-1.7%,-25.7%,.,20µM*,-8.6%
Cc1cc(C)n(-c2ncc(-c3ccccc3)nn2)n1,14.3%,-1.4%,-3.0%,.,25.1µM*,10.3%
Oc1ccc2c(c1)OC(c1ccc(O)c(O)c1)C(O)C2 (centres undefined),12.6µM*,.,?,.,.,.
C/C=C1\CC2C=CC1C2 (centres undefined),-3.0%,0.8%,0.5%,.,3.3%,.
O=C1c2ccccc2C(Nc2ccc3c(c2)OCO3)N1Cc1ccco1 (centres undefined),?,-0.5%,.,-3.8%,12.6µM*,-1.7%
O=C(NC(NC(=S)Nc1ccccc1)C(Cl)(Cl)Cl)c1cccc(Cl)c1 (centres undefined),.,.,25.1µM*,.,.,.
Cc1cc(C)c(C(=O)COC(=O)Cn2cnnn2)cc1C,?,-2.2%,-2.0%,1.2%,-4.5%,-4.2%
CN(C)c1ccc(NC(=O)Cn2cc3c(n2)CCCC3)cc1,-17.7%,-1.6%,-7.4%,-3.8%,12.6µM*,5.1%
Cc1nc2sccn2c1P(c1c(C)nc2sccn12)c1c(C)nc2sccn12,-26.7%,-2.4%,25.1µM*,5.4%,-1.5%,1.8%
Oc1cc(O)c2c(c1)O[C@H](c1ccc(O)c(O)c1)[C@@H](O)C2,-7.3%[25.6 µM],.,-9.4%,-0.1%[9.22 µM],?,2.6%
COc1ccc2oc(=O)c(C(=O)N3CCN(c4ccccc4)CC3)cc2c1,-1.0%,0.5%,-3.8%,9.7%,-8.9%,-1.6%
Cc1ccc(-c2c3c([nH]c(=S)c2C#N)CCCC3)o1,10µM*,-2.0%,?,13.4%,?,-7.6%
COc1cccc(Nc2ncc3nc(-c4cccs4)c(=O)n(CCC#N)c3n2)c1,-7.0%,6.5%,-1.3%,?,104.8%,6.31µM*
C=C1CC[C@@H]2[C@](C)(CC[C@@H](O)[C@]2(C)CO)[C@@H]1C/C=C1/C(=O)OC[C@H]1O,.,.,.,6.9%[9.22 µM],-16.8%,-1.3%
c1ccc(C[n+]2cccc(-c3cc4ccccc4[nH]3)c2)cc1,3.0%[11.4 µM],2.5%[9.22 µM],6.9%[11.4 µM],2.4%[9.22 µM],0.316µM*,8.5%[9.17 µM]
COc1ccc(CN(Cc2cc3cc4c(cc3[nH]c2=O)OCO4)C(=O)NC2CCCCC2)cc1,15.8µM*,-0.4%[57.5 µM],8.5%[11.4 µM],4.5%,46.7%,0.0%
CCOC(=O)c1sc(NC(=O)CSc2nnc(-c3ccco3)n2CC)c(C(=O)OCC)c1C,6.31µM*,0.1%,-8.6%[11.4 µM],4.7%,93.9%,1.3%
CC(C)(C)c1[nH]nc2c1C(c1ccoc1)C(C#N)=C(N)O2 (centres undefined),.,.,-2.8%,.,.,.
COc1cc(NC(=O)c2ccc(Cl)cc2)c(OC)cc1NC(=O)CN1CCOCC1,-4.3%,-2.5%,-1.7%,2.3%,20µM*,-2.9%
CC(=O)[C@]1(O)Cc2c(O)c3c(c(O)c2[C@@H](O[C@H]2C[C@H](N)[C@H](O)[C@H](C)O2)C1)C(=O)c1c(O)cccc1C3=O,.,.,24.1%[0.0915 µM],.,.,.
CCOC(=O)[C@]1(CC(=O)O)CCCC1=O,1.8%[11.4 µM],-0.2%[9.22 µM],4.0%[11.4 µM],-2.1%[9.22 µM],-1.7%[11.4 µM],-0.5%[9.17 µM]
Cc1nn(-c2ccccc2)c2[nH]c(=O)c(CNc3ccc(N4CCOCC4)cc3)cc12,12.6µM*,3.9%,15.8µM*,0.0%,20µM*,14.6%
COc1ccc(OC)c(NC(=O)NC2(C(F)(F)F)Oc3ccccc3O2)c1,-13.7%,-1.3%,10µM*,-0.1%,31.7%,-0.3%
COc1cc(/C=N/n2c(C)nnc2C)cc(OC)c1OC,.,.,3.2%,2.3%[20.6 µM],.,.
CN(C)CCCSc1ccccc1NC(=O)/C=C\c1ccccc1,-19.9%[25.6 µM],.,16.9%,-0.5%,?,-4.0%

# Screens deposited in PubChem by National Center for Advancing Translational Sciences (NCATS).
